Reference: PubChem BioAssay (Tox21)
Several values for one entry are separate records, joined by “and”; a condition that tells them apart may be missing. Equal entries are not always repeated. Inconclusive results are not listed. Where a call stands in place of a potency, no number is given. Some structures have more than one record in an assay (separate samples or runs), and their calls can disagree. Activity calls are given as the source filed them. Calls follow the shape of the dose curve; as a rule, active = well fitted curve in the direction sought with a large enough effect in the repeat runs; inconclusive = weak or mixed curves; inactive = no such curve, though single readings can be large; an effect the other way counts as inactive or inconclusive.

How the values were obtained:
[1] = Human pregnane X receptor (PXR) small molecule agonists, qHTS cell viability counter screen (AID 1346977); also: nearly all actives have a fitted effect of over 50% in size; also: potency is read from the fitted curve at half-maximal effect
How it was run: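 PXR-Luc HepG2, 2,000 cells/well, 5% charcoal-stripped FBS; 5hr settle; cpd 24hr, 37C/5% CO2; CellTiter-Fluor at 23hr, read 1hr later (fluorescence).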

[2] = Caspase-3/7 induction in HepG2 cells by small molecules, qHTS assay (AID 1346978); also: nearly all actives have a fitted effect of over 15% in size; also: potency is read from the fitted curve at half-maximal effect
How it was run: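 Wild-type HepG2 cells (2,000/well) were settled 5 h at 37 C, 5% CO2, then exposed to compounds in DMSO for 17 h. Caspase-3/7 activity was read by luminescence 30 min after adding Caspase-Glo 3/7 reagent at room temperature.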

[3] = Caspase-3/7 induction in CHO-K1 cells by small molecules, qHTS cell viability counter screen (AID 1346979); also: nearly all actives have a fitted effect of over 35% in size; also: potency is read from the fitted curve at half-maximal effect
How it was run: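 Cells (CHO-K1, wild type) are plated at 1,500 per well and incubated 5hr. Test compounds in DMSO are then pinned in, followed by 16hr at 37C and 5% CO2. Viability is read by CellTiter-Fluor fluorescence after 1hr.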

[4] = Caspase-3/7 induction in CHO-K1 cells by small molecules, qHTS assay (AID 1346980); also: nearly all actives have a fitted effect of over 15% in size
How it was run: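 Wild-type cells were seeded at 1,500 per well and settled 5 hr at 37 C, 5% CO2, then exposed to DMSO-dissolved compounds for 17 hr. Caspase-Glo 3/7 reagent was added, and luminescence was read after 30min at room temperature.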

[5] = Caspase-3/7 induction in HepG2 cells by small molecules, qHTS cell viability counter screen (AID 1346981); also: nearly all actives have a fitted effect of over 30% in size; also: potency is read from the fitted curve at half-maximal effect
How it was run: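 HepG2, WT, 2,000 cells/well; 5 hr pre-incubation 37 C/5% CO2; compound pin-transferred from DMSO; 16 hr exposure; CellTiter-Fluor, 1 hr; fluorescence read.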

[6] = biological target: Nuclear receptor subfamily 1 group I member 2 (Homo sapiens) (UniProt O75469); test: Human pregnane X receptor (PXR) small molecule agonists, qHTS assay (AID 1346982); also: nearly all actives have a fitted effect of over 35% in size; also: potency is read from the fitted curve at half-maximal effect
Nuclear receptor subfamily 1 group I member 2 (Homo sapiens), sequence (O75469 whole entry, looked up): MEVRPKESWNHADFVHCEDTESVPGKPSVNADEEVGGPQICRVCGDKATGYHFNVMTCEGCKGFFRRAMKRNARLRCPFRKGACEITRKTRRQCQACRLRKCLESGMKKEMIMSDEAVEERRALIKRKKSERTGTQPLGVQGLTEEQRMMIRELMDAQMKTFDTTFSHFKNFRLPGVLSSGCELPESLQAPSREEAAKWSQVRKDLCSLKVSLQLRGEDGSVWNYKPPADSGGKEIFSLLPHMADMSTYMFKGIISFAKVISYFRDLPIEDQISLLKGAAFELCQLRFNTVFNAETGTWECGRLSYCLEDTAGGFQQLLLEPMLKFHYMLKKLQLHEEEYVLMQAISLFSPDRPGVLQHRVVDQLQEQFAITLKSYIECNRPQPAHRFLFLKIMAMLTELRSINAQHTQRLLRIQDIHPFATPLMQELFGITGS
How it was run: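 Luciferase signal from ONE-Glo (30 min, room temperature) measured activation of hPXR-driven CYP3A4 reporter expression in PXR-Luc HepG2 cells treated with compounds for 24 hr at 37 C.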

[7] = biological target: Nuclear receptor subfamily 1 group I member 2 (Rattus norvegicus) (UniProt Q9R1A7); test: Rat pregnane X receptor (rPXR) activation by small molecules, qHTS assay (AID 1346983); conditions: rPXR luciferase reporter cells, One-Glo luminescence, 24 h; max activation: stronger effect = higher value; also: nearly all actives have a fitted effect of over 20% in size
Nuclear receptor subfamily 1 group I member 2 (Rattus norvegicus), sequence (Q9R1A7 whole entry, looked up): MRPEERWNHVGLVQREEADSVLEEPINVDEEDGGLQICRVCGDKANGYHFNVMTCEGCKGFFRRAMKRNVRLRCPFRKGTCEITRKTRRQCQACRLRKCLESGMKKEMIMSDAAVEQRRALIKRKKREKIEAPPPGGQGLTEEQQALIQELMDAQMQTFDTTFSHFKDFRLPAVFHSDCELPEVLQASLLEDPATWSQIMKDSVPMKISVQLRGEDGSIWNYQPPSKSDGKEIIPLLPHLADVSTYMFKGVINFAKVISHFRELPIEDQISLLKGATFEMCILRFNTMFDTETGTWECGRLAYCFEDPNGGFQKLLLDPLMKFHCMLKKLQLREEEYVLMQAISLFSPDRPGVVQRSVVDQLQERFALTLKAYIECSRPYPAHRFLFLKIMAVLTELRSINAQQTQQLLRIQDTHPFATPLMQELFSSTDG
How it was run: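 Cell-based rPXR luciferase reporter assay, 2,000 cells per well, rested 5hr at 37 C before compound addition in DMSO, then 24 hr at 37 C. One-Glo reagent was added and luminescence read after 30 min at room temperature.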

[8] = biological target: Nuclear receptor subfamily 1 group I member 2 (Homo sapiens) (UniProt O75469); test: CYP3A4 induction through human pregnane X receptor (PXR) by small molecules, qHTS assay (AID 1346984); also: nearly all actives have a fitted effect of over 40% in size
How it was run: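 Luminescence readout: luciferase signal after One-Glo (30 min, room temperature), following 3 h at 37C with 3uM final Luciferin-IPA P450 substrate. Cells were DPX-2 (HepG2, PXR/CYP3A4-luc co-transfected) dosed for 24 h.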

[9] = biological target: Nuclear receptor subfamily 1 group I member 2 (Homo sapiens) (UniProt O75469); test: Human pregnane X receptor (PXR) activation by small molecules, qHTS assay (AID 1346985); also: nearly all actives have a fitted effect of over 40% in size
How it was run: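 DPX-2 cells (HepG2 co-transfected with a PXR response element and a CYP3A4-promoter luciferase construct) were seeded at 2,000 per well, rested 5 hr at 37C, then exposed to DMSO-dissolved compounds for 24 hr. Activation was read as luciferase luminescence.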

[10] = biological target: Cytochrome P450 2D6 (Homo sapiens) (UniProt P10635); test: Cytochrome P450 Family 2 Subfamily D Member 6 (CYP2D6) small molecule antagonists: luciferase reporter qHTS assay (AID 1671196); also: nearly all actives have a fitted effect of over 50% in size; also: potency is read from the fitted curve at half-maximal effect
Cytochrome P450 2D6 (Homo sapiens), sequence (P10635 whole entry, looked up): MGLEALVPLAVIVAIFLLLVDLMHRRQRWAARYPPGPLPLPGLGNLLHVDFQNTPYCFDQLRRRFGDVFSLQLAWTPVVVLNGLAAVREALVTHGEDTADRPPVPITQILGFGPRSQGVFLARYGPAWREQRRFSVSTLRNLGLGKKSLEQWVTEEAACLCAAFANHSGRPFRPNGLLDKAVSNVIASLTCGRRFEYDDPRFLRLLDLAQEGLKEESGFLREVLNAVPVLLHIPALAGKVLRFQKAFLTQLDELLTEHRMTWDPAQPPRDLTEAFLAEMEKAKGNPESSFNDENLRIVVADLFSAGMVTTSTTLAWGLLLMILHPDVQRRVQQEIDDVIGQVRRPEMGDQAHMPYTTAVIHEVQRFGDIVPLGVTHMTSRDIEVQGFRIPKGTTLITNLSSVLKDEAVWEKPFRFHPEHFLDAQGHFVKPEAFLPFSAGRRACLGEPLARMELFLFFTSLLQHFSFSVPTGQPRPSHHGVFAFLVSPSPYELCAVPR
How it was run: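 Read-out is luminescence from luciferin formed by CYP2D6 turnover of a proluciferin substrate, recorded as relative luminescence units. Reactions ran 1 h at room temperature after NADPH regeneration solution was added.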

[11] = biological target: Cytochrome P450 2C19 (Homo sapiens) (UniProt P33261); test: Cytochrome P450 Family 2 Subfamily C Member 19 (CYP2C19) small molecule antagonists: luciferase reporter qHTS assay (AID 1671197); also: nearly all actives have a fitted effect of over 65% in size; also: potency is read from the fitted curve at half-maximal effect
Cytochrome P450 2C19 (Homo sapiens), sequence (P33261 whole entry, looked up): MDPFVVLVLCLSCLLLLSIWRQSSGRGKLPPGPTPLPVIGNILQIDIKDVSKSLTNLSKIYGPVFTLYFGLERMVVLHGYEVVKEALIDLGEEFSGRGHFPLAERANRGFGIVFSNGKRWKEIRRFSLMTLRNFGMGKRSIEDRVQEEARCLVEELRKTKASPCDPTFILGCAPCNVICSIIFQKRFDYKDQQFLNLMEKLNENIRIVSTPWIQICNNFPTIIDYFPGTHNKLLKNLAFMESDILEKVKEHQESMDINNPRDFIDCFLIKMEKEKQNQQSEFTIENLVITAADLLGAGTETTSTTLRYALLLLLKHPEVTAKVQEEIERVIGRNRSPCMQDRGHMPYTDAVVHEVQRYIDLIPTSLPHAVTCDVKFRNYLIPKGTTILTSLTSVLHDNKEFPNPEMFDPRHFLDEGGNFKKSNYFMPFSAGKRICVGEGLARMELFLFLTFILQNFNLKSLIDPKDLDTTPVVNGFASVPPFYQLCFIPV
How it was run: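 P450-Glo CYP2C19 screening system; proluciferin substrate; DMSO compound stocks; 10 min RT preincubation; NADPH regeneration, 1 h at 37C; luciferin detection reagent, 20 min RT; luminescence as RLU.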

[12] = biological target: Cytochrome P450 2C9 (Homo sapiens) (UniProt P11712); test: Cytochrome P450 Family 2 Subfamily C Member 9 (CYP2C9) small molecule antagonists: luciferase reporter qHTS assay (AID 1671198); also: nearly all actives have a fitted effect of over 50% in size; also: potency is read from the fitted curve at half-maximal effect
Cytochrome P450 2C9 (Homo sapiens), sequence (P11712 whole entry, looked up): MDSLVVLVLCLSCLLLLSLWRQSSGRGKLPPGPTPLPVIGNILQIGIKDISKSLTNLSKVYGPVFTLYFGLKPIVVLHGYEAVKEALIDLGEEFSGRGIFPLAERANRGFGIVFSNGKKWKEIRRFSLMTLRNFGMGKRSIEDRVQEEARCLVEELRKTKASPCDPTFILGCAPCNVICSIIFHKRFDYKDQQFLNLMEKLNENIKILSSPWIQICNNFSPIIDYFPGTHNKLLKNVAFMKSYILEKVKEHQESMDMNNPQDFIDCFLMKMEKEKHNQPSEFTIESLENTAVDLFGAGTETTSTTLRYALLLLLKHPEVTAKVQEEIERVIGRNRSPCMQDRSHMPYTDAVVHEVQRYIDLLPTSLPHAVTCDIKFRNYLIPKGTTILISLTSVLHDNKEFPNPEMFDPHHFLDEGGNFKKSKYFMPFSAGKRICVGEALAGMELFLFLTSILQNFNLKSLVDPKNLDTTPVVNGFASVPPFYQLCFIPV
How it was run: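 CYP2C9 activity was measured with a P450-Glo proluciferin substrate. Enzyme–substrate mix was held with compound for 10 min at room temperature, then NADPH regeneration solution was added for 1 h at 37C. Luciferin product was read as luminescence.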

[13] = biological target: Cytochrome P450 1A2 (Homo sapiens) (UniProt P05177); test: Cytochrome P450 Family 1 Subfamily A Member 2 (CYP1A2) small molecule antagonists: luciferase reporter qHTS assay (AID 1671199); also: nearly all actives have a fitted effect of over 50% in size; also: potency is read from the fitted curve at half-maximal effect
Cytochrome P450 1A2 (Homo sapiens), sequence (P05177 whole entry, looked up): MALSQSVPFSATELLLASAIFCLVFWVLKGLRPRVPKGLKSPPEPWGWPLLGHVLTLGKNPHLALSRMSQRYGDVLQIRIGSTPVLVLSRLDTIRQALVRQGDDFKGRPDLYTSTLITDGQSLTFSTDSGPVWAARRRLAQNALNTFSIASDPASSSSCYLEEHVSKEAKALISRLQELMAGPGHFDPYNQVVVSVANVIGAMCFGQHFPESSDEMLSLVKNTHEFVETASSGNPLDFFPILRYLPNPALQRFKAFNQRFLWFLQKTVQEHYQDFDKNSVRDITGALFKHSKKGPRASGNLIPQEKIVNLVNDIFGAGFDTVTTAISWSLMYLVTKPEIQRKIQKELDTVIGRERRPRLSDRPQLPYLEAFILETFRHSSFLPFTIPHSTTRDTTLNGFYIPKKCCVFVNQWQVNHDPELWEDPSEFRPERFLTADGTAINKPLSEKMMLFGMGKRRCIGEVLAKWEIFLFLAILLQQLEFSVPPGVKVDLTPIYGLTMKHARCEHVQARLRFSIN
How it was run: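 P450-Glo CYP1A2, 1536-well qHTS: enzyme/proluciferin substrate + cpd (DMSO), 10 min RT; NADPH regen, 1 h RT; detection reagent, 20 min; luminescence, RLU.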

[14] = biological target: Voltage-gated inwardly rectifying potassium channel KCNH2 (Homo sapiens) (UniProt Q12809); test: Human Ether-a-go-go-Related Gene (hERG) channel small molecule antagonists: fluorescence cell-based qHTS assay (AID 1671200); also: nearly all actives have a fitted effect of over 50% in size; also: potency is read from the fitted curve at half-maximal effect
Voltage-gated inwardly rectifying potassium channel KCNH2 (Homo sapiens), sequence (Q12809 whole entry, looked up): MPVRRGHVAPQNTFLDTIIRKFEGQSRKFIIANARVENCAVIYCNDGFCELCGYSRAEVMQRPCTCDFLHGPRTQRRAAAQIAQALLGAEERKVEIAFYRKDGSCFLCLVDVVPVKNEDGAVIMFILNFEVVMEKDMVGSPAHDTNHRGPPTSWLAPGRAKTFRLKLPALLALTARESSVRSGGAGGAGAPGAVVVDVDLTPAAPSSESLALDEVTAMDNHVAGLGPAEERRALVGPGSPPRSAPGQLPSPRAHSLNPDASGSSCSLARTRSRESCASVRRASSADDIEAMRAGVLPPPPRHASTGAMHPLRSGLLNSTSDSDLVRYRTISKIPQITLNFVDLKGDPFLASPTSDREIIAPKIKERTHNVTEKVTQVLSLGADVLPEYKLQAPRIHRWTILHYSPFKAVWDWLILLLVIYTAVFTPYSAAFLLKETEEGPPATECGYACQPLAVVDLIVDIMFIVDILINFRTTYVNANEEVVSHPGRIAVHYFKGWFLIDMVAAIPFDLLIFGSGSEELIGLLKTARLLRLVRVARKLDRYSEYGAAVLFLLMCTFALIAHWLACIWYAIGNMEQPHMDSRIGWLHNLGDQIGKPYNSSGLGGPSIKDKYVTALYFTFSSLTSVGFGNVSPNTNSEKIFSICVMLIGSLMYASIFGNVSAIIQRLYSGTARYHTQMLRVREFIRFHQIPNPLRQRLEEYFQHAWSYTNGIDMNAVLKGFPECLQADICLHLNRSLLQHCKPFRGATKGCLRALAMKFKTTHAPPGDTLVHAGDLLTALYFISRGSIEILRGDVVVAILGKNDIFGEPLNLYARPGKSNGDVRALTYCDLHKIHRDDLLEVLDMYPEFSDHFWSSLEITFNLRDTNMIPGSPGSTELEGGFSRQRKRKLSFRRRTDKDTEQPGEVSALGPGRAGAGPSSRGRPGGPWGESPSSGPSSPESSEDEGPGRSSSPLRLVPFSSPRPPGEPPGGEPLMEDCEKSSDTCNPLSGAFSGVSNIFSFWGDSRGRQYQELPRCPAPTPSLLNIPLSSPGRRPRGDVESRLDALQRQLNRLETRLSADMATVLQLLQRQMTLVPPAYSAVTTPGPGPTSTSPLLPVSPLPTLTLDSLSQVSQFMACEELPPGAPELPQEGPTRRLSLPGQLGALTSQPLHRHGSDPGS
How it was run: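 Channel function was assessed by thallium flux. Cells seeded the previous day and kept at 37 C took up FluxOR II dye over 1 h in the dark at room temperature, then sat another 10 min before stimulation.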

[15] = biological target: Cytochrome P450 3A4 (Homo sapiens) (UniProt P08684); test: Cytochrome P450 Family 3 Subfamily A Member 4 (CYP3A4) small molecule antagonists: luciferase reporter qHTS assay (AID 1671201)
Cytochrome P450 3A4 (Homo sapiens), sequence (P08684 whole entry, looked up): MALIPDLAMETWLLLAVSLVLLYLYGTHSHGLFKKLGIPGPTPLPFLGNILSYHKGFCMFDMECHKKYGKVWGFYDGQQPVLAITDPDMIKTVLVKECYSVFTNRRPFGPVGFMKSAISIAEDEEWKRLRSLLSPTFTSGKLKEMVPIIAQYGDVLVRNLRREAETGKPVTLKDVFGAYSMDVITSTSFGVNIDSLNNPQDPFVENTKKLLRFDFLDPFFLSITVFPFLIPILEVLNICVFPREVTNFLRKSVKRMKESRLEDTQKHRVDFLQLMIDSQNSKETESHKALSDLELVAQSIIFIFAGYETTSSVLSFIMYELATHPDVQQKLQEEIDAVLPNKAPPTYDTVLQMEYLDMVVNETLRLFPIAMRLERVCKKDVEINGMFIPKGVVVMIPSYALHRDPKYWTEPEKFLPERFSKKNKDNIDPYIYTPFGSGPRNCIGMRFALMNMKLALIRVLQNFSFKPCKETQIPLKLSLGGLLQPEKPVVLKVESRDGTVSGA
How it was run: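 Compounds in DMSO were pin-transferred onto CYP3A4 enzyme-substrate mix and held 10 min at room temperature. NADPH regenerating solution started the reaction for 1 h; luciferin detection reagent stopped it, and luminescence was read after 20 min.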

Row | SMILES | Potency [1] | Potency [2] | Potency [3] | Potency [4] | Potency [5] | Potency [6] | max activation [7] | Potency [8] | outcome [9] | Potency [10] | Potency [11] | Potency [12] | Potency [13] | Potency [14] | Potency [15]
1 | CC(=O)CCC(=O)O | inactive | inactive | inactive | inactive | inactive | inactive | -1.2% (inactive) | inactive | inactive | inactive | inactive | inactive | inactive | inactive | 
2 | Cc1cccc(C)c1 | inactive | inactive | inactive | inactive | inactive | inactive |  |  |  | inactive and 21.8 µM (active) | 68.6 µM (active) and inactive | inactive | inactive | inactive | inactive
3 | C[C@](N)(Cc1ccc(O)c(O)c1)C(=O)O | inactive | inactive | inactive | inactive | inactive | inactive | -6.56% (inactive) | inactive | inactive | inactive | inactive | inactive | inactive | inactive | inactive
4 | O=S1(=O)OC(c2ccc(O)cc2)(c2ccc(O)cc2)c2ccccc21 | 24.3 µM (active) and 30.6 µM (active) and 9.44 µM (active) | inactive | 30.6 µM (active) and 13.3 µM (active) | inactive | 34.4 µM (active) and 48.6 µM (active) and 15 µM (active) | inactive | 1.08% (inactive) | inactive | inactive | inactive | inactive and 50.2 µM (active) | 3.17 µM (active) and 3.56 µM (active) and 2.45 µM (active) | 25.2 µM (active) and 39.9 µM (active) | inactive | inactive
5 | CN(C)CCOC(C)(c1ccccc1)c1ccccn1 (stereo not drawn) | inactive | inactive | inactive | inactive | inactive | inactive |  |  |  | 17.9 µM (active) and 20 µM (active) and 13.8 µM (active) | 40 µM (active) and inactive | inactive | inactive | inactive | inactive
6 | O=c1[nH]cnc2c1ncn2[C@H]1CC[C@@H](CO)O1 | inactive | inactive | inactive | inactive | inactive | inactive | 0.0547% (inactive) | inactive | inactive | inactive | inactive | inactive | inactive | inactive | inactive
7 | CCCCCCCCCCCC[N+](C)(C)Cc1ccccc1 | 52.8 µM (active) | 67.3 µM (active) and 66.4 µM (active) | 42.4 µM (active) and 33.3 µM (active) and 26.6 µM (active) | inactive | 67.3 µM (active) and 74.5 µM (active) and inactive | inactive |  |  |  | 984 nM (active) and 866 nM (active) and 219 nM (active) | 78.1 µM (active) and 34.5 µM (active) and 17.4 µM (active) | 77.2 µM (active) | 34.9 µM (active) and 38.7 µM (active) and 36.3 µM (active) | 1.08 µM (active) and 1.5 µM (active) and 1.07 µM (active) | inactive
8 | Cc1cn([C@H]2C=C[C@@H](CO)O2)c(=O)[nH]c1=O | inactive | inactive | inactive | inactive | inactive | inactive | -2.07% (inactive) | inactive | inactive | inactive | inactive | inactive | inactive | inactive | inactive
9 | Nc1c2c(nc3ccccc13)CCCC2 | 54.5 µM (active) | inactive | inactive | inactive | inactive | 48.6 µM (active) and 38.6 µM (active) and inactive |  |  |  | 3.56 µM (active) and 11.2 µM (active) and 11 µM (active) | 39.9 µM (active) and inactive | inactive | 5.03 µM (active) and 7.1 µM (active) and 7.23 µM (active) | inactive | inactive
10 | C=CCc1ccc(O)c(OC)c1 | inactive | inactive | inactive | inactive | inactive | inactive | -1.79% (inactive) | inactive | inactive | 9.97 µM (active) and inactive | 39.7 µM (active) and 56.4 µM (active) and inactive |  | 31.5 µM (active) and 39.9 µM (active) | inactive | inactive
11 | CN(C)C(=O)Nc1ccc(Cl)c(Cl)c1 | inactive | inactive | inactive | inactive | inactive | 60.9 µM (active) and 48.6 µM (active) and inactive | -0.866% (inactive) | inactive | inactive | 31.6 µM (active) and inactive | 39.8 µM (active) and 71 µM (active) and inactive | inactive | 794 nM (active) and 1.42 µM (active) and 645 nM (active) | inactive | inactive
12 | NC1CCCCC1 | inactive | inactive | inactive | inactive | inactive | inactive |  |  |  | inactive | 35.8 µM (active) and inactive | inactive | 40.2 µM (active) and inactive | inactive | inactive
